# Experimental data published in ChEMBL document CHEMBL2218924, “A broad activity screen in support of a chemogenomic map for kinase signalling research and drug discovery” (Biochem J, 2013).
# Target: T1, Protein kinase C iota type (Homo sapiens) (UniProt P41743)
# T1 sequence (whole entry): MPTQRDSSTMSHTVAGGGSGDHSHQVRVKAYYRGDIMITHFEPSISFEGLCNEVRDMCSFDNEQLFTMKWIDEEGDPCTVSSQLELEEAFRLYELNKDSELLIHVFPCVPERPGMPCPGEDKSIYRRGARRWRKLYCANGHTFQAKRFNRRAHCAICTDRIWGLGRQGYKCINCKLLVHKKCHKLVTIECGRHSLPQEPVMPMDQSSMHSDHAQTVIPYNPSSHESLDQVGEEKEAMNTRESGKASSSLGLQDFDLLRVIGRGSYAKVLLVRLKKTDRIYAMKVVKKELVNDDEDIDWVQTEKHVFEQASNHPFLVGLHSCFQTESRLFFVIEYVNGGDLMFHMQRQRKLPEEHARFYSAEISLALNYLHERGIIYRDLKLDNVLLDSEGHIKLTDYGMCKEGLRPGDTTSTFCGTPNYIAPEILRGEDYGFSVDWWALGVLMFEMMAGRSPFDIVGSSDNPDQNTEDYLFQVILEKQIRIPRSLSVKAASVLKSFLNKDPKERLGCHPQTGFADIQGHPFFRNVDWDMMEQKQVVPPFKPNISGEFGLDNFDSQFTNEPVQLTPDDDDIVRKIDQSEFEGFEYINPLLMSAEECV
# Conditions: at 10 µM
row,SMILES,residual activity
1,CC(C)[C@H](CO)Nc1nc(Nc2cc(N)cc(Cl)c2)c2ncn(C(C)C)c2n1,89%
2,O=C(c1ccccc1)c1ccc(N2CCOCC2)cc1O,73%
3,COc1cc2nccc(Oc3ccc(NC(=S)NC(=O)c4ccccc4C)cc3)c2cc1OC,82%
4,O=C1NC(=O)C(c2c[nH]c3ccccc23)=C1c1c[nH]c2ccccc12,79%
5,Nc1ncnc2c1c(-c1ccc(Oc3ccccc3)cc1)cn2C1CCCC1,76%
6,Nc1ncnc2c1cnn2-c1ccccc1,98%
7,O=C1C(Cl)=C(N2C(=O)CCC2=O)C(=O)c2ccccc21,55%
8,CCCCc1c(-c2ccc(O)cc2)[nH]c2nccnc12,83%
9,O=C1NC(=O)c2c1c1c3ccccc3[nH]c1n1cncc21,52%
10,CSc1nc(-c2ccc(F)cc2)c(-c2ccnc(NC(C)c3ccccc3)c2)[nH]1 (centres undefined),99%
11,CC(C)c1nn(-c2c(Cl)cccc2Cl)c2nc(Cc3ccc(OCCO)cc3)[nH]c(=O)c12,102%
12,COc1ccc2c(c1)c(C1=C(c3c[nH]c4ccccc34)C(=O)NC1=O)cn2CCCN(C)C,62%
13,O=c1cc(N2CCOCC2)oc2c1ccc1ccccc12,97%
14,O=c1cc(N2CCNCC2)oc2c(-c3ccccc3)cccc12,71%
15,Nc1ncnc2[nH]nc(Nc3ccc(F)cc3)c12,109%
16,NC(=O)Nc1sc(-c2ccc(F)cc2)cc1C(N)=O,107%
17,O=C(O)/C=C/c1cc(Br)c(Br)c(Br)c1Br,100%
18,Cn1sc(=O)n(Cc2ccccc2)c1=O,19%
19,O=C1Nc2ccc(Cl)cc2/C1=C/c1cc(Cl)c(O)c(Cl)c1,83%
20,CC(C)(C)n1nc(Cc2cccc3ccccc23)c2c(N)ncnc21,82%

# Target: T2, Serine/threonine-protein kinase D1 (Homo sapiens) (UniProt Q15139)
# T2 sequence (whole entry): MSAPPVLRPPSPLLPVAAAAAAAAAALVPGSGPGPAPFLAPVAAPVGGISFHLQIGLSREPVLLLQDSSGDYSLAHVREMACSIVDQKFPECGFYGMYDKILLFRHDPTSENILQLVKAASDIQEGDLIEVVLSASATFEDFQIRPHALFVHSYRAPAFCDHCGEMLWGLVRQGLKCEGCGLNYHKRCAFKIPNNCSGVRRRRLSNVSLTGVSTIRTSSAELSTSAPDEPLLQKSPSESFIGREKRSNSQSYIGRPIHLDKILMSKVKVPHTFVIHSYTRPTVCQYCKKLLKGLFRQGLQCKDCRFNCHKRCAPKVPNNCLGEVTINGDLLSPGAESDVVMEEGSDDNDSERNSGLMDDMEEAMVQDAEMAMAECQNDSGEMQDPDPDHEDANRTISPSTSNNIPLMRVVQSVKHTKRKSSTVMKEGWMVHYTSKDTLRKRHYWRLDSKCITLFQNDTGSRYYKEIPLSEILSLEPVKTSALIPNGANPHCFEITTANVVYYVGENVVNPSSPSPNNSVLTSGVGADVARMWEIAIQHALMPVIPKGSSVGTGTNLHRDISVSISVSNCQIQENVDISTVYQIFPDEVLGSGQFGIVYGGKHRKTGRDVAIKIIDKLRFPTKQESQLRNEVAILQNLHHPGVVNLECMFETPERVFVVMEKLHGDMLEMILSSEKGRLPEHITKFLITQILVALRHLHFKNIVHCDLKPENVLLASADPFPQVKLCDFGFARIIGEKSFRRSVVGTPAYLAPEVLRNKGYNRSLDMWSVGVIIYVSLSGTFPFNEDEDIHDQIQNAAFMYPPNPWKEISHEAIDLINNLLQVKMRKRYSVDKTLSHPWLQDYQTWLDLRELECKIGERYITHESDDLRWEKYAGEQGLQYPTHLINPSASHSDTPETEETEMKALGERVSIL
# Conditions: at 1 µM
row,SMILES,residual activity
1,Nc1n[nH]c2nc3ccccc3nc12,83%
2,CCCC(=O)Oc1ccc2[nH]c(C(=O)c3cc4ccccc4[nH]3)cc2c1,101%
3,CC(C)[C@H](CO)Nc1nc(Nc2cc(N)cc(Cl)c2)c2ncn(C(C)C)c2n1,99%
4,O=C(c1ccccc1)c1ccc(N2CCOCC2)cc1O,95%
5,COc1cc2nccc(Oc3ccc(NC(=S)NC(=O)c4ccccc4C)cc3)c2cc1OC,87%
6,O=S(=O)(c1cccc2cnccc12)N1CCCNCC1,84%
7,N#Cc1c(NC(=O)c2cccc3ccccc23)sc2c1CCCC2,92%
8,COc1cc2ncnc(Nc3cccc(Cl)c3)c2cc1OC,110%
9,Nc1ncnc2c1cnn2-c1ccccc1,92%
10,O=C1C(Cl)=C(N2C(=O)CCC2=O)C(=O)c2ccccc21,72%
11,Nc1nccc(-c2c(-c3ccc(F)cc3)ncn2C2CCNCC2)n1,46%
12,CCCCc1c(-c2ccc(O)cc2)[nH]c2nccnc12,83%
13,O=C1NC(=O)c2c1c1c3ccccc3[nH]c1n1cncc21,41%
14,CSc1nc(-c2ccc(F)cc2)c(-c2ccnc(NC(C)c3ccccc3)c2)[nH]1 (centres undefined),97%
15,COc1ccc2c(c1)c(C1=C(c3c[nH]c4ccccc34)C(=O)NC1=O)cn2CCCN(C)C,108%
16,O=c1cc(N2CCOCC2)oc2c1ccc1ccccc12,77%
17,COc1cc2c(cc1OC)-c1n[nH]c(Nc3cccc(F)c3)c1C2,78%
18,O=c1cc(N2CCNCC2)oc2c(-c3ccccc3)cccc12,96%
19,Nc1ncnc2[nH]nc(Nc3ccc(F)cc3)c12,81%
20,NC(=O)Nc1sc(-c2ccc(F)cc2)cc1C(N)=O,58%
21,O=C(O)/C=C/c1cc(Br)c(Br)c(Br)c1Br,109%
22,Cn1sc(=O)n(Cc2ccccc2)c1=O,90%
23,CC(C)(C)n1nc(Cc2cccc3ccccc23)c2c(N)ncnc21,22%
24,O=C1Cc2c([nH]c3ccc(Br)cc23)-c2ccccc2N1,99%
25,NC(=O)c1ccc(-c2nc(-c3ccc4c(c3)OCCO4)c(-c3ccccn3)[nH]2)cc1,87%

# Target: T2, Serine/threonine-protein kinase D1 (Homo sapiens)
# Conditions: at 10 µM
row,SMILES,residual activity
1,Nc1n[nH]c2nc3ccccc3nc12,69%
2,CCCC(=O)Oc1ccc2[nH]c(C(=O)c3cc4ccccc4[nH]3)cc2c1,103%
3,CC(C)[C@H](CO)Nc1nc(Nc2cc(N)cc(Cl)c2)c2ncn(C(C)C)c2n1,81%
4,COc1cc2nccc(Oc3ccc(NC(=S)NC(=O)c4ccccc4C)cc3)c2cc1OC,89%
5,O=S(=O)(c1cccc2cnccc12)N1CCCNCC1,20%
6,O=C1NC(=O)C(c2c[nH]c3ccccc23)=C1c1c[nH]c2ccccc12,71%
7,N#Cc1c(NC(=O)c2cccc3ccccc23)sc2c1CCCC2,83%
8,COc1cc2ncnc(Nc3cccc(Cl)c3)c2cc1OC,73%
9,O=C1C(Cl)=C(N2C(=O)CCC2=O)C(=O)c2ccccc21,76%
10,Nc1nccc(-c2c(-c3ccc(F)cc3)ncn2C2CCNCC2)n1,3%
11,CCCCc1c(-c2ccc(O)cc2)[nH]c2nccnc12,59%
12,O=C1NC(=O)c2c1c1c3ccccc3[nH]c1n1cncc21,25%
13,CSc1nc(-c2ccc(F)cc2)c(-c2ccnc(NC(C)c3ccccc3)c2)[nH]1 (centres undefined),44%
14,CC(C)c1nn(-c2c(Cl)cccc2Cl)c2nc(Cc3ccc(OCCO)cc3)[nH]c(=O)c12,95%
15,COc1ccc2c(c1)c(C1=C(c3c[nH]c4ccccc34)C(=O)NC1=O)cn2CCCN(C)C,58%
16,O=c1cc(N2CCOCC2)oc2c1ccc1ccccc12,79%
17,O=c1cc(N2CCNCC2)oc2c(-c3ccccc3)cccc12,90%
18,Nc1ncnc2[nH]nc(Nc3ccc(F)cc3)c12,64%
19,NC(=O)Nc1sc(-c2ccc(F)cc2)cc1C(N)=O,29%
20,O=C(O)/C=C/c1cc(Br)c(Br)c(Br)c1Br,64%
21,Cn1sc(=O)n(Cc2ccccc2)c1=O,64%
22,O=C1Cc2c([nH]c3ccc(Br)cc23)-c2ccccc2N1,80%
23,NC(=O)c1ccc(-c2nc(-c3ccc4c(c3)OCCO4)c(-c3ccccn3)[nH]2)cc1,62%
24,O=S(=O)(NCCNC/C=C/c1ccc(Br)cc1)c1cccc2cnccc12,20%
